“And” between values parts separate entries of the source, which are not always exact repeats. Equal entries are not always repeated. Records with an inconclusive call do not appear. The source made the active and inactive calls. Unless noted, calls follow the shape of the dose curve; as a rule, active = well fitted curve in the direction sought with a large enough effect in the repeat runs; inconclusive = weak or mixed curves; inactive = no such curve, though single readings can be large; an effect the other way counts as inactive or inconclusive.
Legend:
[1] = qHTS assay to identify aromatase inhibitors - cell viability counter screen (AID 743084);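 also: cells stimulated with testosterone during compound exposure; nearly all actives have a fitted effect of over 55% in size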; also: potency is read from the fitted curve at half-maximal effect
[2] = target: Aryl hydrocarbon receptor (Homo sapiens) (UniProt P35869); test: qHTS assay to identify small molecule that activate the aryl hydrocarbon receptor (AhR) signaling pathway (AID 743085); also: nearly all actives have a fitted effect of over 15% in size; also: potency is read from the fitted curve at half-maximal effect;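 as to activation: HG2L7.5c1 human HepG2 liver cells with stably integrated DRE-driven firefly reporter; series mostly up to about 70 µM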
Sequence of Aryl hydrocarbon receptor (Homo sapiens) (P35869 whole entry, looked up): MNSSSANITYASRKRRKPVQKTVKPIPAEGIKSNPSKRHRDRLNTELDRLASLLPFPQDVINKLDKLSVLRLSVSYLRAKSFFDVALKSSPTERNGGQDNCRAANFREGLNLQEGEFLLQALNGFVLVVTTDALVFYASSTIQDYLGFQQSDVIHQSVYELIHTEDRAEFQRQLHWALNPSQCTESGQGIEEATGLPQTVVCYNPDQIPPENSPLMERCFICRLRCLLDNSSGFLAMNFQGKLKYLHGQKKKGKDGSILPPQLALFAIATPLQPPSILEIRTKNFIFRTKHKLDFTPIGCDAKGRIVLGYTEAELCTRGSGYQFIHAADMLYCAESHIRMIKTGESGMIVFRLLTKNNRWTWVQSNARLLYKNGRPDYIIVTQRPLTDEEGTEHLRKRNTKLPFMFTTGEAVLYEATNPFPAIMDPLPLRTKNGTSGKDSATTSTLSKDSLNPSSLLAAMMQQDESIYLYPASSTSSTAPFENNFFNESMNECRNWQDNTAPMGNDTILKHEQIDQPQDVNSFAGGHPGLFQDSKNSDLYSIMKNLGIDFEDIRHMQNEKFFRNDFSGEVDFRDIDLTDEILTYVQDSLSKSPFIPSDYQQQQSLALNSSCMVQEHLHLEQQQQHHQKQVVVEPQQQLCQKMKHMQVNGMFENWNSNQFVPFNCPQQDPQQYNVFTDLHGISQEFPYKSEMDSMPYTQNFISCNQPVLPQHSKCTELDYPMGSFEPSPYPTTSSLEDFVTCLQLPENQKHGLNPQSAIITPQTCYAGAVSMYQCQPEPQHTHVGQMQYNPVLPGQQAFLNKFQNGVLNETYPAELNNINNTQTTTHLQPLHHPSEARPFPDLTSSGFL
How it was run: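 Compounds were tested in HepG2 hepatocellular carcinoma cells harbouring a stably integrated luciferase gene under control of 20 DREs. Increased reporter signal after 24 h treatment at 37C was taken as AhR activation.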

[3] = qHTS assay to identify small molecule that activate the aryl hydrocarbon receptor (AhR) signaling pathway - cell viability counter screen (AID 743086); also: nearly all actives have a fitted effect of over 45% in size; also: potency is read from the fitted curve at half-maximal effect
How it was run: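 HepG2-AhR-luc (HG2L7.5c1) cells, 4000/well, were preincubated 5 h at 37C, exposed to compound in qHTS format for 24 hr at 37C, then given CellTiter-Fluor for 30 min; viability was read as fluorescence in the reporter wells.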

[4] = target: Peroxisome proliferator-activated receptor gamma (Homo sapiens) (UniProt P37231); test: qHTS assay to identify small molecule antagonists of the peroxisome proliferator-activated receptor gamma (PPARg) signaling pathway (AID 743191; calls by dose curve; also: nearly all actives have a fitted effect of over 30% in size; also: potency is read from the fitted curve at half-maximal effect)
Sequence of Peroxisome proliferator-activated receptor gamma (Homo sapiens) (P37231 whole entry, looked up): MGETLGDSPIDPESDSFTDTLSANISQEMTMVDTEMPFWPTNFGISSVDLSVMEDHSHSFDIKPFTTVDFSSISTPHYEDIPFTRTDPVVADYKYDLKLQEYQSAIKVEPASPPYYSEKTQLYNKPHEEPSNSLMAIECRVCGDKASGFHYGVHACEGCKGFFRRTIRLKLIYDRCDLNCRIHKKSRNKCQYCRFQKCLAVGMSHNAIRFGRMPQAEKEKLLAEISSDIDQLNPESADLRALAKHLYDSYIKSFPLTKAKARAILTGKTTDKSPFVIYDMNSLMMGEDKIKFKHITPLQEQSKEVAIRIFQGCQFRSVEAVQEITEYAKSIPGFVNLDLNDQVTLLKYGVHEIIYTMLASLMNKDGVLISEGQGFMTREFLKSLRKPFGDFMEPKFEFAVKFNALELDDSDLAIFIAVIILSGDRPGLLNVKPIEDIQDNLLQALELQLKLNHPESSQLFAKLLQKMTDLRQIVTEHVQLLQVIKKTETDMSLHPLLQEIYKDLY
How it was run: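 GeneBLAzer PPARg UAS-bla HEK293H cells carrying a UAS-driven beta-lactamase reporter were plated at 3000 cells/well, preincubated 5 h at 37C, then given compound for 17 h at 37C; LiveBLAzer B/G FRET substrate was read after 1 h at room temperature.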

[5] = qHTS assay for small molecule agonists of the antioxidant response element (ARE) signaling pathway - cell viability counter screen (AID 743203; calls by dose curve; also: nearly all actives have a fitted effect of over 55% in size; also: potency is read from the fitted curve at half-maximal effect)
How it was run: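 Compounds in DMSO were pinned onto ARE-bla HepG2 cells plated 5 hrs earlier at 2,000 cells/well. Sixteen hours later at 37C/5% CO2, CellTiter-Glo was added and luminescence measured after 30 min at room temperature.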

[6] = qHTS assay for small molecule activators of the heat shock response signaling pathway - cell viability counter screen (AID 743209); also: nearly all actives have a fitted effect of over 50% in size; also: potency is read from the fitted curve at half-maximal effect
How it was run: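 Counter screen for cytotoxicity in HeLa HSE-bla reporter cells. Treatment was 5 h at 37 C; viability was detected by luminescent ATP assay (CellTiter-Glo) in the same wells as the beta-lactamase read.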

[7] = qHTS assay for small molecule activators of the heat shock response signaling pathway (AID 743210; active = well fitted activation curve with a large enough effect in the signal ratio in the repeat runs, with a control signal flat, not every such curve was filed as active; the % refers to the signal ratio;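 also: HeLa cells with beta-lactamase reporter driven by heat shock elements; series mostly up to about 63 µM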)
How it was run: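 Reporter gene assay: HeLa cells stably bearing an HSE-bla construct, compound treatment 5 h at 37 C, LiveBLAzer substrate 2.5 h at RT, fluorescence intensity.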

[8] = target: Peroxisome proliferator-activated receptor delta (Homo sapiens) (UniProt Q03181); test: qHTS assay to identify small molecule agonists of the peroxisome proliferator-activated receptor delta (PPARd) signaling pathway (AID 743212; calls by dose curve)
Sequence of Peroxisome proliferator-activated receptor delta (Homo sapiens) (Q03181 whole entry, looked up): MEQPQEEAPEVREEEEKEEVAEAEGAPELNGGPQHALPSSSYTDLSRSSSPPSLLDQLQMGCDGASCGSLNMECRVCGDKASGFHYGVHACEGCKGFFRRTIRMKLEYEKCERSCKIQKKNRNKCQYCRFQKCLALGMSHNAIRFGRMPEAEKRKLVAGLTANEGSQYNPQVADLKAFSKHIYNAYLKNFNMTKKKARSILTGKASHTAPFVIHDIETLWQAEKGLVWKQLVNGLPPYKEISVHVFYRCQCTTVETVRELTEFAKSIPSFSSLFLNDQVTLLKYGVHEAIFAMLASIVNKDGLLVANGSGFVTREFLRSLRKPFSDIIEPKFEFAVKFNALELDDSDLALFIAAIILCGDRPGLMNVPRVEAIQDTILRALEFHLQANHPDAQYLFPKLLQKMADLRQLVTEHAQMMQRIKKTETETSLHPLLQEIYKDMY
How it was run: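 A PPARd-bla HEK293H line with beta-lactamase under an Upstream Activator Sequence is treated with compounds at 37 C. Substrate loading for 2 h at room temperature precedes the fluorescence measurement.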

[9] = target: Peroxisome proliferator-activated receptor delta (Homo sapiens) (UniProt Q03181); test: qHTS assay to identify small molecule antagonists of the peroxisome proliferator-activated receptor delta (PPARd) signaling pathway (AID 743215; active = well fitted inhibition curve with a large enough effect in the signal ratio in the repeat runs, not every such curve was filed as active; the % refers to the signal ratio;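 also: cells stimulated with agonist L165041 at 300 nM final during compound exposure; series mostly up to about 62 µM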)
How it was run: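 With L165041 present at 300 nM final, compounds were incubated 17 h at 37 C on PPARd UAS-bla HEK293H cells. A FRET-based beta-lactamase substrate was then applied for 2 h at room temperature and fluorescence intensity recorded.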

[10] = qHTS assay to identify small molecule agonists of the farnesoid-X-receptor (FXR) signaling pathway - cell viability counter screen (AID 743218); also: nearly all actives have a fitted effect of over 45% in size; also: potency is read from the fitted curve at half-maximal effect
How it was run: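 After 16 h at 37 C with test compounds, FXR-bla HEK 293T cells were given LiveBLAzer B/G substrate for 2 h at RT and then CellTiter-Glo; luminescence was taken after 30 min.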

[11] = target: Vitamin D3 receptor (Homo sapiens) (UniProt P11473); test: qHTS assay to identify small molecule agonists of the vitamin D receptor (VDR) signaling pathway (AID 743222; calls by dose curve)
Sequence of Vitamin D3 receptor (Homo sapiens) (P11473 whole entry, looked up): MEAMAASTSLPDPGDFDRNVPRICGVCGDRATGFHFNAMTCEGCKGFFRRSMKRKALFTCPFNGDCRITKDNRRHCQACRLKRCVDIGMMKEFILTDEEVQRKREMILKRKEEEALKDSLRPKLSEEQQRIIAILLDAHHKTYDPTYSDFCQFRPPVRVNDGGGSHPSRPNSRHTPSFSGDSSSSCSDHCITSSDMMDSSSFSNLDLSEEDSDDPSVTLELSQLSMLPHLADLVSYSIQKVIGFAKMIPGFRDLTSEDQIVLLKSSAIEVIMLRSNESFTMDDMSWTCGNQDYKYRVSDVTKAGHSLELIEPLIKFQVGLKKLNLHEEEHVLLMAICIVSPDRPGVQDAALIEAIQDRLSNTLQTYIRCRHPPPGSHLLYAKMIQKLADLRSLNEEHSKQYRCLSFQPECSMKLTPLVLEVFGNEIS
How it was run: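 VDR-bla cells were seeded, left 4 h, treated with compounds in DMSO for 16 h, incubated 2 h at RT with B/G FRET substrate, and read for fluorescence.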

[12] = target: Vitamin D3 receptor (Homo sapiens) (UniProt P11473); test: qHTS assay to identify small molecule antagonists of the vitamin D receptor (VDR) signaling pathway (AID 743223; active = well fitted inhibition curve with a large enough effect in the signal ratio in the repeat runs, not every such curve was filed as active; the % refers to the signal ratio)
How it was run: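 Cells carrying a VDR-driven beta-lactamase reporter (VDR-bla) were co-treated with compound and 3 nM final 1alpha,25-dihydroxyvitamin D3 for 16 h at 37C; reporter activity was measured as FRET substrate fluorescence after 2 h at room temperature.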

[13] = target: Peroxisome proliferator-activated receptor gamma (Homo sapiens) (UniProt P37231); test: qHTS assay to identify small molecule agonists of the peroxisome proliferator-activated receptor gamma (PPARg) signaling pathway (AID 743094; active = well fitted activation curve with a large enough effect in the signal ratio in the repeat runs, not every such curve was filed as active; the % refers to the signal ratio)
How it was run: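 Following 5 h plating at 37C, PPARg-bla HEK293H cells receive compound or DMSO for 17 h; fluorescence intensity is recorded after LiveBLAzer B/G loading for 1 h at room temperature.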

[14] = qHTS assay to identify small molecule agonists of the peroxisome proliferator-activated receptor delta (PPARd) signaling pathway - cell viability counter screen (AID 743211); also: nearly all actives have a fitted effect of over 55% in size; also: potency is read from the fitted curve at half-maximal effect
How it was run: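 Counter screen for cytotoxicity run in parallel with the PPARd reporter screen. Beta-lactamase reporter HEK293H cells exposed to compounds 17 h; ATP-based CellTiter-Glo luminescence quantified viability.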

[15] = target: Bile acid receptor (Homo sapiens) (UniProt Q96RI1); test: qHTS assay to identify small molecule agonists of the farnesoid-X-receptor (FXR) signaling pathway (AID 743220; active = well fitted activation curve with a large enough effect in the signal ratio in the repeat runs, not every such curve was filed as active; the % refers to the signal ratio)
Sequence of Bile acid receptor (Homo sapiens) (Q96RI1 whole entry, looked up): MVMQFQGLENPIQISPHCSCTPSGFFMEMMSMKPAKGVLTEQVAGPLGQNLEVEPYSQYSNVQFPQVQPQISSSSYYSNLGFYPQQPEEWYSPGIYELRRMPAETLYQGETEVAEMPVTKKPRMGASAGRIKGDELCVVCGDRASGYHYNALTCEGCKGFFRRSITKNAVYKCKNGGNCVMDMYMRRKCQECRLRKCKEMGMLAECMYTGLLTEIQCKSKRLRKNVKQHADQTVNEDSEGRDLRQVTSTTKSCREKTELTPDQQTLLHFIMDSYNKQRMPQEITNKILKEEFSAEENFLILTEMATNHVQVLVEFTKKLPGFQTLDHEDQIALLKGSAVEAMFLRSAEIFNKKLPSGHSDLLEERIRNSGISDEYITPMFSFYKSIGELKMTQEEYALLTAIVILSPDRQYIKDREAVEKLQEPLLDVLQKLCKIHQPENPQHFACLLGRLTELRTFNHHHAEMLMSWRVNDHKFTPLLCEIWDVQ
How it was run: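 Beta-lactamase reporter under UAS control in GeneBLAzer FXR HEK 293T cells (5000/well) measured with LiveBLAzer FRET substrate after 2 h at room temperature. Compound exposure lasted 16 h at 37C.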

[16] = qHTS assay to identify small molecule antagonists of the peroxisome proliferator-activated receptor delta (PPARd) signaling pathway - cell viability counter screen (AID 743213); also: nearly all actives have a fitted effect of over 50% in size; also: potency is read from the fitted curve at half-maximal effect
How it was run: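 Cytotoxicity counter screen: CellTiter-Glo luminescence read 30 min after addition, in the same wells as the reporter assay. There, PPARd UAS-bla HEK293H cells (3000/well) were treated 17 h at 37 C with compound and 300 nM L165041.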

[17] = target: Bile acid receptor (Homo sapiens) (UniProt Q96RI1); test: qHTS assay to identify small molecule antagonists of the farnesoid-X-receptor (FXR) signaling pathway (AID 743217; active = well fitted inhibition curve with a large enough effect in the signal ratio in the repeat runs, not every such curve was filed as active; the % refers to the signal ratio)
How it was run: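 In this cell-based antagonist screen, inhibition of CDCA-driven (50 uM final) UAS-beta-lactamase expression in HEK 293T cells was measured by FRET fluorescence following 16 h compound exposure at 37 °C.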

[18] = qHTS assay to identify small molecule antagonists of the farnesoid-X-receptor (FXR) signaling pathway - cell viability counter screen (AID 743221; active = well fitted cell-killing curve with a large enough effect in the repeat runs, not every such curve was filed as active; also: nearly all actives have a fitted effect of over 50% in size; also: potency is read from the fitted curve at half-maximal effect)
How it was run: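 Multiplexed counter screen: viability of FXR-bla HEK 293T cells under agonist stimulation by chenodeoxycholic acid (50 uM, final) and test compound for 16 h at 37 C, measured by CellTiter-Glo luminescence in the reporter wells.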

[19] = qHTS assay to identify small molecule antagonists of the peroxisome proliferator-activated receptor gamma (PPARg) signaling pathway - cell viability counter screen (AID 743194); also: nearly all actives have a fitted effect of over 55% in size; also: potency is read from the fitted curve at half-maximal effect
How it was run: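 PPARg-UAS-bla HEK293H cells were plated, rested 5 h at 37 C, then treated with compounds plus rosiglitazone (50 nM final) for 17 h at 37 C; viability was then read by CellTiter-Glo luminescence after 30 min at room temperature.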

Measured: Potency

CCN(CC)CCCN(c1ccccc1)C1Cc2ccccc2C1
active: [1] 29.8 µM | [3] 13.3 µM
not listed: [13] | [14] | [15] | [16] | [17] | [18] | [19]
inactive: all other assays above

CCCCN(CCCC)CCC(O)c1cc2c(Cl)cc(Cl)cc2c2cc(C(F)(F)F)ccc12 (centres undefined)
active: [14] 33.5 µM | [10] 29.8 µM
not listed: [4] | [16] | [17] | [18] | [19]
inactive: all other assays above

CCOC(=O)COc1ccc(C)cc1
not listed: [4] | [6] | [7] | [8] | [9] | [11] | [19]
inactive: all other assays above

Cn1cnc2ncnc(N)c21
not listed: [4] | [14] | [15] | [16] | [17] | [19]
inactive: all other assays above

C[Si](C)(C)Cl
not listed: [4] | [11] | [12] | [13] | [14]
inactive: all other assays above

Oc1c(Br)cc(Br)c2cccnc12
active: [2] 0.668 µM | [14] 2.98 µM
inactive: [1] | [3] | [13] | [5] | [6] | [10]

Cc1cccc(C)c1NC(=O)CN1CCN(CCCC(c2ccc(F)cc2)c2ccc(F)cc2)CC1
inactive: [1] | [2] | [13] | [15]
active: [3] 11.4 µM | [19] 26.6 µM | [14] 18.8 µM | [16] 21.1 µM | [10] 26.6 µM

O=C(O)c1cccc(Cl)n1
inactive: [1] | [2] | [3] | [13] | [19] | [5] | [8] | [10]

CC1=C(/C=C/C(C)=C/C=C/C(C)=C/C(=O)Nc2ccc(O)cc2)C(C)(C)CCC1
inactive: [2]
active: [1] 26.6 µM and 28 µM | [3] 28 µM | [4] 71 µM | [5] 44.4 µM | [6] 20 µM and 33.5 µM | [16] 12.6 µM and 7.5 µM | [10] 44.8 µM and 11.9 µM

O=C1c2c(O)ccc([N+](=O)[O-])c2C(=O)c2c([N+](=O)[O-])ccc(O)c21
active: [1] 9.6 µM | [3] 19.2 µM | [4] 6.85 µM | [19] 8.63 µM | [5] 3.82 µM | [6] 10.9 µM | [14] 12.2 µM | [16] 13.7 µM | [10] 54.4 µM | [18] 43.2 µM
inactive: [2]
